A selection: hits, their analogues and other compounds. The true share with any hit is near 9.2%.
ALDH1A1 block = blocks purified human ALDH1A1 activity. P00352. Purified ALDH1A1, NADH fluorescence, propionaldehyde substrate. Potency, µM (highest dose often 75.3 µM), actives largely listed as inhibitors. 7.3% of 220,000 active
JMJD2E inh = blocks human JMJD2E demethylase activity | B2RXH2 | JMJD2E catalytic domain, FDH-coupled NADH fluorescence (FDH is formaldehyde dehydrogenase) | Potency, µM (highest dose often 57.1 µM), usual class: inhibitors | 1.6% of 230,000 active | AID 2147; note: nearly all actives have a fitted effect of over 50% in size
Target sequence (B2RXH2 1-337 limits assumed): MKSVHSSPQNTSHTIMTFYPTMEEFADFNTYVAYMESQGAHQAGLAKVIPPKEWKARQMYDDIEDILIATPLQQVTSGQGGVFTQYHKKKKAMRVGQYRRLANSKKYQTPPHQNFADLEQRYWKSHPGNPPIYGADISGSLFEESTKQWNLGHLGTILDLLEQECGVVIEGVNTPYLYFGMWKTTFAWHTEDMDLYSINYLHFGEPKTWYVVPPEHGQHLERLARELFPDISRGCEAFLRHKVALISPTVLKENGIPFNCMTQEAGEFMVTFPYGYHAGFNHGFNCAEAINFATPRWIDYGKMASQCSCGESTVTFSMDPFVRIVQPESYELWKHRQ
HttQ103 aggreg = inhibitors of mutant huntingtin aggregate formation in PC12 cells; Potency, µM (highest dose often 46.1 µM), actives largely listed as inhibitors; 1.1% of 220,000 active; PC12 HttQ103-GFP aggregates, Acumen cytometry, 40 h; active = well fitted curve in the direction sought with a large enough effect; inconclusive = small, poorly fitted or top-dose-only effect, or another doubt; inactive = no such curve, though single readings can be large; an effect the other way counts as inactive or inconclusive; note: nearly all actives have a fitted effect of over 60% in size
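Ecdysone-promoter PC12 model expressing HTT exon 1 Q103 fused to GFP, induced by tebufenozide at 100 nM final. Compounds titrated; aggregates sized 1–25 µm scored on a 488 nm laser cytometer.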
HPGD inh = blocks human HPGD enzyme activity. purified HPGD, NADH fluorescence kinetic, PGE2 substrate. Potency, µM, actives largely listed as inhibitors. 4.3% of 150,000 active. AID 894
Target sequence (P15428 whole entry, looked up): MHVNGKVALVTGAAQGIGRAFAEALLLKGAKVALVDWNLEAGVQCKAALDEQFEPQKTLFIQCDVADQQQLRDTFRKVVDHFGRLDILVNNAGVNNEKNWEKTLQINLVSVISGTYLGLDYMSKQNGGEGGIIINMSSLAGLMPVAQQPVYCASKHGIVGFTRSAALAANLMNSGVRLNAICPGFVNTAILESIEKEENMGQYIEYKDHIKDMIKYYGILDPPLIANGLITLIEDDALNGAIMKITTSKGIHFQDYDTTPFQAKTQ
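20 nM HPGD preincubated 15 min at room temperature with compound in 50 mM Tris-HCl pH 8, 0.01% Tween 20. Started with 1 mM NAD+ and 30 uM prostaglandin E2; NADH fluorescence (360/450 nm) read 5 times over 30-s intervals, last minus first.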
Lamin A splicing = modulators of lamin A splicing; Potency, µM (highest dose often 46.1 µM), most hits filed as inhibitors; 0.01% of 200,000 active; AID 1487; HeLa LMNA splicing GFP/RFP minigene ratio, 48 h; active = well fitted inhibition curve with a large enough effect in the signal ratio, with a control signal flat, not every such curve was filed as active; inconclusive = small, poorly fitted or top-dose-only effect, or effect the other way, or a change in a side signal; the % refers to the signal ratio
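S3 HeLa cells stably expressing lamin A-EGFP splicing minigene plus DsRed2, 600 cells/well, 48 h compound exposure at 37C. Laser-scanning cytometry; analysed as GFP (500-530 nm)/RFP (575-640 nm) total intensity ratio; 0.5% DMSO vehicle.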
HTT ATP protect = protects HTT-Q103 PC12 cells, measured by ATP | PC12 HTT-Q103 induced, cytoprotection, ATP luminescence, 40 h | Potency, µM (titrated, usually from 56.4 µM), actives largely listed as activators | 0.14% of 230,000 active | AID 1471; active = well fitted curve in the direction sought with a large enough effect; inconclusive = small, poorly fitted or top-dose-only effect, or another doubt; inactive = no such curve, though single readings can be large; an effect the other way counts as inactive or inconclusive; note: nearly all actives have a fitted effect of over 45% in size
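Quantitative HTS on tebufenozide-induced (100 nM) PC12 cells expressing HTTQ103 exon 1–GFP; compounds tested as a concentration series; survival measured via cellular ATP.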
Of the large screens only hits and unclear results are named; the others gave an inactive call; ! = not active in a repeat. Unless noted, calls come from the whole dose curve; as a rule, active = well fitted inhibition curve with a large enough effect (not every such curve was filed as active); inconclusive = small, poorly fitted or top-dose-only effect, or another doubt; inactive = no such curve, though single readings can be large or run the other way.

COC(=O)c1ccc(N2C(=O)CC(N3CCC(n4c(=O)[nH]c5ccccc54)CC3)C2=O)cc1 (stereo unspecified)	ALDH1A1 block 10µM
OC1(c2ccc(F)cc2)CC2CCC(C1)N2Cc1nnnn1C1CCCCC1 (stereo unspecified)	ALDH1A1 block 0.63µM
CCc1ccc(-n2c(O)c(/C=N/NC(=O)c3ccncc3)c(=O)[nH]c2=O)cc1	ALDH1A1 block inconclusive, JMJD2E inh 11µM
CCN1CCN(Cc2ccccc2C)CC1	none
COP(=S)(OC)SCN1C(=O)c2ccccc2C1=O	ALDH1A1 block inconclusive, HPGD inh 20µM
COC(C)(C)C	ALDH1A1 block 18µM (no result: JMJD2E inh, HttQ103 aggreg, Lamin A splicing)
CCCN(CC#CCOc1ccc(OC)cc1)CCC	ALDH1A1 block 20µM, JMJD2E inh inconclusive
CCCCC/C=C\C/C=C\C/C=C\C/C=C\CCCC(=O)NC1CC1	ALDH1A1 block inconclusive, HPGD inh inconclusive (no result: JMJD2E inh, HttQ103 aggreg, Lamin A splicing)
Cc1cc(C)c(-n2c(O)c(/C=N/NC(=O)c3ccncc3)c(=O)[nH]c2=O)c(C)c1	JMJD2E inh 14µM (no result: ALDH1A1 block, HPGD inh, Lamin A splicing)
CCCCC/C=C\C/C=C\CCCCCCCC(=O)NCCO	none (no result: HttQ103 aggreg, Lamin A splicing)
C=CCN1C(=O)NC(=O)/C(=C/c2ccoc2)C1=O	ALDH1A1 block inconclusive, HPGD inh 25µM, Lamin A splicing inconclusive
C=CCOC(=O)C1=C(C)OC(N)=C(C#N)[C@@]12C(=O)N(CC(N)=O)c1ccccc12	none (no result: HPGD inh)
CN1CCC(O)(c2ccc(Cl)cc2)C(C(=O)c2ccc(Cl)cc2)C1 (stereo unspecified)	ALDH1A1 block 0.11µM, Lamin A splicing inconclusive (no result: HPGD inh)
CC(=O)[O-].CC(=O)[O-].CC(=O)[O-].[Cr+3]	none (no result: JMJD2E inh, HttQ103 aggreg, Lamin A splicing)
COP(=S)(OC)Oc1ccc(Sc2ccc(OP(=S)(OC)OC)cc2)cc1	none (no result: ALDH1A1 block, JMJD2E inh, HPGD inh, Lamin A splicing)
CO[C@H]1[C@H](O)[C@H](O[C@@H]2[C@H](Oc3cccc4c(O)c5c(=O)oc6ccc(C)c7c(=O)oc(c34)c5c67)O[C@@H](C)[C@H](O)[C@H]2O)O[C@@H](C)[C@@H]1O	none (no result: JMJD2E inh, HttQ103 aggreg, Lamin A splicing)
CCC(=NCCO)c1c(O)n(C2CCCCC2)c(=O)[nH]c1=O	none
CCOC(=O)CC1=C(C(=O)OCC)C2(C(=O)N1CC(=O)OC)C(C#N)=C(N)Oc1ccccc12 (stereo unspecified)	ALDH1A1 block 1.1µM
CCN1CCN(P2(=O)C=C(c3ccccc3)OC(c3ccccc3)=C2)CC1	ALDH1A1 block 14µM
COP(=S)(OC)Oc1ccc([N+](=O)[O-])cc1	ALDH1A1 block 20µM, Lamin A splicing inconclusive (no result: HttQ103 aggreg)
CCOCN(C(=O)CCl)c1c(C)cccc1CC	ALDH1A1 block 32µM! (no result: HttQ103 aggreg)
COc1ccc2c3c1O[C@H]1C[C@H](O)C=C[C@@]31CCN(C)C2	HTT ATP protect inconclusive (no result: HttQ103 aggreg, Lamin A splicing)
Clc1ccc(OCC#CCN2CCCC2)cc1	ALDH1A1 block inconclusive, JMJD2E inh inconclusive (no result: HPGD inh)
C=CCN1C(=O)C2(C(C(=O)OCC)=C(N)Oc3ccccc32)C2=C1CCCC2=O (stereo unspecified)	ALDH1A1 block 4µM
CCCC[N+]12CCC(CC1)C(C(=O)c1cccs1)C2 (stereo unspecified)	none
CCC(=NCc1ccc2c(c1)OCO2)c1c(O)n(C2CCCCC2)c(=O)[nH]c1=O	ALDH1A1 block 13µM, HttQ103 aggreg inconclusive
CN[C@H]1[C@H]2[C@H]3CCN2C[C@@H]1O3	none (no result: ALDH1A1 block, JMJD2E inh, HttQ103 aggreg, HPGD inh, Lamin A splicing)
C=C1CC[C@H](O)C/C1=C/C=C1\CCC[C@]2(C)[C@@H]([C@H](C)CCCC(C)C)CC[C@@H]12	ALDH1A1 block inconclusive, HPGD inh inconclusive (no result: JMJD2E inh, Lamin A splicing)
CN1CC(C(=O)c2ccc(Cl)cc2)C(c2ccc(N(C)C)cc2)C1 (stereo unspecified)	ALDH1A1 block 10µM (no result: HPGD inh, Lamin A splicing)
C=C(COC(=O)CCC(=O)O)CC1CC(O)[C@]2(C)OC3CC4OC5C[C@]6(C)O[C@]7(C)CCC8OC9C[C@]%10(C)OC%11C(C)=CC(=O)OC%11CC%10OC9C[C@@H](C)C8OC7CC6O[C@]5(C)C/C=C\C4OC3CC2O1 (stereo partly specified)	HttQ103 aggreg inconclusive (no result: ALDH1A1 block, HPGD inh, Lamin A splicing)
CCCCC/C=C\C/C=C\C/C=C\C/C=C\CCCC(=O)N[C@H](C)CO	ALDH1A1 block 7.1µM!, HTT ATP protect inconclusive (no result: HttQ103 aggreg, Lamin A splicing)
CC(=O)Nc1ccc(C2CN(C)CC2C(=O)c2ccc(Cl)cc2)cc1 (stereo unspecified)	ALDH1A1 block inconclusive (no result: HPGD inh)
Nc1ccc(-c2ccc(N)c(Cl)c2)cc1Cl	ALDH1A1 block inconclusive (no result: JMJD2E inh, HttQ103 aggreg, Lamin A splicing)
CN1CC(C(=O)c2ccccc2)C(C(=O)c2ccccc2)C1 (stereo unspecified)	none
CCCCn1c(O)c(/C=N/NC(=O)c2ccncc2)c(=O)[nH]c1=O	JMJD2E inh 8.9µM (no result: ALDH1A1 block, HPGD inh, Lamin A splicing)
C=CCN1C(=O)NC(=O)/C(=C/c2ccc(N(C)C)c(Br)c2)C1=O	ALDH1A1 block 13µM, HttQ103 aggreg inconclusive, Lamin A splicing inconclusive (no result: HPGD inh)
CCCCn1c(O)c(C=NCCCn2ccnc2)c(=O)[nH]c1=O	ALDH1A1 block 18µM
CS(=O)(=O)c1ccc([C@H](O)[C@H](CF)NC(=O)C(Cl)Cl)cc1	Lamin A splicing inconclusive, HTT ATP protect inconclusive
CN1C(=O)NC(c2cccc(O)c2)C(C(=O)c2cccs2)C1(O)C(F)(F)F (stereo unspecified)	ALDH1A1 block 0.79µM, JMJD2E inh inconclusive
C/C=C1/C[C@@H](C)[C@](O)(CO)C(=O)OCC2=CCN3CC[C@@H](OC1=O)C23 (stereo partly specified)	none (no result: HttQ103 aggreg, Lamin A splicing)
CCOC(=O)CN1C(=O)C2(C(C#N)=C(N)Oc3ccccc32)C(C(=O)OC)=C1C (stereo unspecified)	ALDH1A1 block 7.9µM
CC1=CC(=O)OC2CC3OC4C[C@@H](C)C5OC6CC7O[C@]8(C)C/C=C\C9OC%10CC%11OC(CC(C)CO)CC(O)[C@]%11(C)OC%10CC9OC8C[C@]7(C)O[C@]6(C)CCC5OC4C[C@]3(C)OC12 (stereo partly specified)	ALDH1A1 block 2.8µM (no result: HPGD inh, Lamin A splicing)
COC(=O)c1ccc(N2C(=O)CC(N3CCC(O)(c4ccc(Br)cc4)CC3)C2=O)cc1 (stereo unspecified)	ALDH1A1 block 3.2µM
CCCCC/C=C\C/C=C\C/C=C\C/C=C\CCCC(=O)OC(CO)CO	ALDH1A1 block 22µM!, HPGD inh 28µM! (no result: HttQ103 aggreg, Lamin A splicing)
CC(C)(C)OOC(C)(C)C	none (no result: JMJD2E inh, HttQ103 aggreg, Lamin A splicing)
CC(C)c1ccc(-n2c(O)c(/C=N/NC(=O)c3ccncc3)c(=O)[nH]c2=O)cc1	ALDH1A1 block inconclusive, JMJD2E inh inconclusive
Cn1c(=O)c2[nH]cnc2n(C)c1=O.[CH2-][C@H](Cc1cccc2cc(C(=O)O)c(=O)oc12)OC.[Hg].[OH-]	ALDH1A1 block 3.2µM, HPGD inh 4µM (no result: JMJD2E inh, HttQ103 aggreg, Lamin A splicing)
CN1C2CCC1CC(NC(=O)c1nn(C)c3ccccc13)C2 (stereo unspecified)	JMJD2E inh inconclusive (no result: HttQ103 aggreg)

Source: PubChem
